Records with an inconclusive call do not appear. Activity calls are given as the source filed them. The calls were made as follows, unless noted: active = hit-call score of the fitted dose curve at least 0.9, where 1 is the maximum; inconclusive = response in the unintended direction; inactive = score below 0.9.
Key:
[1] = TOX21_TRB_BLA_Agonist_Followup_viability: Viability Assessment in the Tox21 Thyroid Hormone Receptor beta Agonism Beta-lactamase (BLA) Follow-Up Assay (AID 2283956)
Procedure, shortened: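 Viability was read as CellTiter-Glo luminescence in the same wells as the TRb-bla agonist read-out. HEK293T GAL4-TRb LBD cells were treated for 18 h (37C, 5% CO2) at 11 concentrations in triplicate. Fits were bidirectional versus DMSO baseline.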

[2] = ATG_M_32_XSP2: Attagene TRANS-FACTORIAL Multi-Species (XSP2) HepG2 Assay for M19 Transcription Factor (Internal Marker) (AID 2283826)
Procedure, shortened: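 Read-out: reporter mRNA quantified by RT-PCR, FAM labeling, HpaI digestion and capillary electrophoresis, 24 h after dosing transfected HepG2 cells. Medium carried 3 nM 6-alpha-fluorotestosterone plus 1.5 nM norgestrel; gain of signal fitted against DMSO.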

[3] = biological target: THRA (gene 7067) (UniProt P10827); test: TOX21_TRA_COA_Antagonist_Followup_ratio: Tox21 Thyroid Hormone Receptor alpha Antagonism through Coactivator Recruitment Follow-Up Assay, Ratio (AID 2283953)
Procedure, shortened: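 We measured antagonism of T3-type coactivator recruitment using a TR-FRET ratio (emission 520 and 495 nm) between a Tb-labelled anti-GST antibody on TRα LBD (2.5 nM) and SRC-2 peptide (200 nM). Activity was scaled between DMSO and T3 wells.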

[4] = biological target: Retinoic acid receptor RXR-alpha (Homo sapiens) (UniProt P19793); test: TOX21_TR_RXR_BLA_Antagonist_Followup_ratio: Tox21 Thyroid Hormone Receptor beta Retinoid X Receptor alpha (RXRa) Antagonism Beta-lactamase (BLA) Follow-Up Assay, Ratio (AID 2283972)
Procedure, shortened: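 After 5 h attachment at 37C, HEK293T RXRa-bla cells (2,500/well, 2% charcoal-stripped FBS, no phenol red) received compounds at 11 concentrations in triplicate for 16 h. Beta-lactamase read as 460:530 nm ratio after 2 h RT substrate loading.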

[5] = TOX21_TR_RXR_BLA_Antagonist_Followup_viability: Viability Assessment in the Tox21 Thyroid Hormone Receptor beta Retinoid X Receptor alpha (RXRa) Antagonism Beta-lactamase (BLA) Follow-Up Assay (AID 2283979)
Procedure, shortened: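 RXRa-bla HEK293T cells (2,500/well, phenol red-free DMEM, 2% charcoal-stripped FBS) were attached 5 h, then exposed to compounds at 11 concentrations in triplicate for 16 h at 37C. Viability measured by CellTiter-Glo ATP luminescence, bidirectional fitting versus DMSO.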

[6] = biological target: human Androgen Receptor (AR), AR (gene 367) (UniProt P10275); test: ATG_hAR_XSP1: Attagene TRANS-FACTORIAL Multi-Species (XSP1) HepG2 Assay for human Androgen Receptor (AR) (AID 2283785)
[7] = biological target: PGR (gene 5241) (UniProt P06401); test: TOX21_PR_BLA_Followup_Agonist_ratio: Tox21 HEK293 Progesterone Receptor (PR) Agonism Beta-lactamase Follow-Up Assay, Ratio (AID 2283933)
Procedure, shortened: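 Ratio-based beta-lactamase reporter signal after 16 hr compound treatment of PR-UAS-bla HEK293T cells at 37C. Substrate loading lasted 2 hr at room temperature.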

[8] = biological target: PGR (gene 5241) (UniProt P06401); test: TOX21_PR_BLA_Followup_Antagonist_ratio: Tox21 HEK293 Progesterone Receptor (PR) Antagonism Beta-lactamase Follow-Up Assay, Ratio (AID 2283934);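 also: PR-UAS-bla HEK293T cells stimulated with 1 nM R5020 agonist for 16 hr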
Procedure, shortened: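 Measured in PR-UAS-bla HEK293T cells co-treated with compound and 1 nM promegestone for 16 hr; beta-lactamase ratio read after 2 h FRET substrate loading, with parallel CellTiter-Glo cytotoxicity.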

[9] = TOX21_PR_BLA_Followup_Agonist_viability: Viability Assessment in the Tox21 HEK293 Progesterone Receptor (PR) Agonism Beta-lactamase Follow-Up Assay (AID 2283935);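 also: signal loss means lower viability so actives are cytotoxic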
Procedure, shortened: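 Viability is read as CellTiter-Glo luminescence, where loss of signal indicates cytotoxicity. The cells are PR-UAS-bla HEK293T given compounds for 16 hr at 37C and 5% CO2, in the same wells used for the bla readout.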

[10] = TOX21_PR_BLA_Followup_Antagonist_viability: Viability Assessment in the Tox21 HEK293 Progesterone Receptor (PR) Antagonism Beta-lactamase Follow-Up Assay (AID 2283936);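 also: cells exposed to compound with R5020 agonist for 16 h; hits lower the luminescence signal meaning cytotoxicity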
Procedure, shortened: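 PR-UAS-bla HEK293T cells in medium with 2% charcoal-stripped FBS were treated with compounds plus R5020 for 16 hr at 37C. After the beta-lactamase read, CellTiter-Glo was added to the same wells and luminescence read after 30 min at room temperature.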

[11] = biological target: PGR (gene 5241) (UniProt P06401); test: TOX21_PR_LUC_Followup_Agonist: Tox21 HEK293 Progesterone Receptor (PR) Agonism Luciferase Follow-Up Assay (AID 2283937; active = hit-call score of the fitted dose curve at least 0.9, where 1 is the maximum; inactive = score below 0.9)
Procedure, shortened: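 In HEK293 cells stably expressing PR-A with a luciferase reporter, compounds were incubated 16 h at 37C, and induced luminescence was quantified with ONE-Glo, multiplexed with cell viability.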

[12] = biological target: PGR (gene 5241) (UniProt P06401); test: TOX21_PR_LUC_Followup_Antagonist: Tox21 HEK293 Progesterone Receptor (PR) Antagonism Luciferase Follow-Up Assay (AID 2283938);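 also: curve fitted upward as signal gain over DMSO baseline despite antagonist label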
Procedure, shortened: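 Luminescence from ONE-Glo was measured 30 min after reagent addition, following 16 h exposure of HEK293-PR-A-luc cells (3,000/well, plated 5 h earlier) to DMSO-dissolved compounds at 37C; DMSO served as baseline.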

[13] = TOX21_PR_LUC_Followup_Antagonist_viability: Viability Assessment in the Tox21 HEK293 Progesterone Receptor (PR) Antagonism Luciferase Follow-Up Assay (AID 2283940)
Procedure, shortened: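 Loss of CellTiter-Glo ATP signal indicates cytotoxicity in HEK293-PR-A-luc cells grown in 10% charcoal-stripped FBS medium, seeded 3,000 per well and incubated 16 h with compound at 37C.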

[14] = TOX21_PR_LUC_Followup_Agonist_viability: Viability Assessment in the Tox21 HEK293 Progesterone Receptor (PR) Agonism Luciferase Follow-Up Assay (AID 2283941);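 also: loss of signal means cytotoxicity so actives lower viability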
Procedure, shortened: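 Seeding: HEK293-PR-A-luc, 3,000 cells/well, 5 h at 37C. Treatment: compound in DMSO, 16 h, 37C. Read: CellTiter-Glo ATP luminescence, signal loss taken as lower viability.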

Chain of PGR (gene 5241) (P06401 whole entry, looked up): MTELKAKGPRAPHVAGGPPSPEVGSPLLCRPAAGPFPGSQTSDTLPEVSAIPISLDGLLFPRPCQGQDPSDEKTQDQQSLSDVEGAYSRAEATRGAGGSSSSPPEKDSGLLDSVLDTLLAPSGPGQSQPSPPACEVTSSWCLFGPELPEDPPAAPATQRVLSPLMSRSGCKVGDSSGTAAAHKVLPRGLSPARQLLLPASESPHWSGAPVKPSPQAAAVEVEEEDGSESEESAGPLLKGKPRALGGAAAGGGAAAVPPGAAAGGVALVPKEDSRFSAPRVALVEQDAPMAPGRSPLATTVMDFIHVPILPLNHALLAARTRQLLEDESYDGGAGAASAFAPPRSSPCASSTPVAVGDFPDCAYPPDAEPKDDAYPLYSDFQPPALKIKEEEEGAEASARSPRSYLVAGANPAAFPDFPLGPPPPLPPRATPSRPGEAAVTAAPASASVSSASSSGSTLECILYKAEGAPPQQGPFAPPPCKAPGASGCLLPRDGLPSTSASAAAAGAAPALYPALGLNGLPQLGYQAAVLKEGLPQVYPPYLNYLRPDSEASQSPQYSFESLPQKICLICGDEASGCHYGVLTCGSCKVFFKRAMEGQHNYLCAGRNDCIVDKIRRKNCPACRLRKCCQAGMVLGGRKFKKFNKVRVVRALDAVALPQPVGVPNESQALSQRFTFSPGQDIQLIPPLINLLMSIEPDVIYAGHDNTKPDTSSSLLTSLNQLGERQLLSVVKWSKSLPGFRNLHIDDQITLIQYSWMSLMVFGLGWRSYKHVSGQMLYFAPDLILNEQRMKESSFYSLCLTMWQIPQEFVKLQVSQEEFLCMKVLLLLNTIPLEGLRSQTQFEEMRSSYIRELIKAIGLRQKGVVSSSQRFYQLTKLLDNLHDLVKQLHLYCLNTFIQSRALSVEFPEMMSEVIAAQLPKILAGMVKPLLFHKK
Chain of human Androgen Receptor (AR), AR (gene 367) (P10275 whole entry, looked up): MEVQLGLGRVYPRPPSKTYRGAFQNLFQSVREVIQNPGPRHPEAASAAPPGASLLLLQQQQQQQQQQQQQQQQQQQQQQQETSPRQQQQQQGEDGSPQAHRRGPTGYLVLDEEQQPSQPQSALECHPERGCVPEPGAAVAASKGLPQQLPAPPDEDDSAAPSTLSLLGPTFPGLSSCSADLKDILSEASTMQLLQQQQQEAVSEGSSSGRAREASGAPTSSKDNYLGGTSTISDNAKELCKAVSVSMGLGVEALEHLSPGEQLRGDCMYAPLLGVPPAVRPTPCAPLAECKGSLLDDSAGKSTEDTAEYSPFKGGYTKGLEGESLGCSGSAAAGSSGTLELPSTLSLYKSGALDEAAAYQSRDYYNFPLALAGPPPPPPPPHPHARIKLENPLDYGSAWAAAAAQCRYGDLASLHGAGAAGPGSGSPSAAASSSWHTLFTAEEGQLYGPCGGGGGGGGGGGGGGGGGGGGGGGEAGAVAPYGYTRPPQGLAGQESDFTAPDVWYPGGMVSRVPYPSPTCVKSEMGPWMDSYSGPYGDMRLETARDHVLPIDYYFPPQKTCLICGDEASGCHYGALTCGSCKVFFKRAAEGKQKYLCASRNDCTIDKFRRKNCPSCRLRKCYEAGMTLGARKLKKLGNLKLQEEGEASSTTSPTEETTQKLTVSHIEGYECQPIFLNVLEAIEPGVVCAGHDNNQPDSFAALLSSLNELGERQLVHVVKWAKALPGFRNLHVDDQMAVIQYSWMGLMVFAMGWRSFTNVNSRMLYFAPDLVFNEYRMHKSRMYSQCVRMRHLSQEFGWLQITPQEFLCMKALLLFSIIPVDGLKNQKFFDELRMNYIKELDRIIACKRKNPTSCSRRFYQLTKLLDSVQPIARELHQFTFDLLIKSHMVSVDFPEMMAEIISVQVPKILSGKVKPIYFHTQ
Chain of THRA (gene 7067) (P10827 whole entry, looked up, the tested form may be a part): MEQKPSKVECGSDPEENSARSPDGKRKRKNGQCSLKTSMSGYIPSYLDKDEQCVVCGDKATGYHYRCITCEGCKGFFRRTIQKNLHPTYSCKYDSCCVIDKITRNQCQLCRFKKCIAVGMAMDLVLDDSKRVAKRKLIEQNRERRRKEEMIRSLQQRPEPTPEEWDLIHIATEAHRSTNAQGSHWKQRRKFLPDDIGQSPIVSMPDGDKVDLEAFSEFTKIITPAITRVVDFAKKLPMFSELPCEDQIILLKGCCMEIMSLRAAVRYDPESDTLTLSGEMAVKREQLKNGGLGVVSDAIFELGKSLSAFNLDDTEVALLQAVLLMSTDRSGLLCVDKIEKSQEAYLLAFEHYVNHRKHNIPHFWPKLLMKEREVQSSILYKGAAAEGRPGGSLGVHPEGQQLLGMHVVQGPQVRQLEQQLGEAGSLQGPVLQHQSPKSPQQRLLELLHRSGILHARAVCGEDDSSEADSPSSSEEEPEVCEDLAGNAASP
Chain of Retinoic acid receptor RXR-alpha (Homo sapiens) (P19793 whole entry, looked up): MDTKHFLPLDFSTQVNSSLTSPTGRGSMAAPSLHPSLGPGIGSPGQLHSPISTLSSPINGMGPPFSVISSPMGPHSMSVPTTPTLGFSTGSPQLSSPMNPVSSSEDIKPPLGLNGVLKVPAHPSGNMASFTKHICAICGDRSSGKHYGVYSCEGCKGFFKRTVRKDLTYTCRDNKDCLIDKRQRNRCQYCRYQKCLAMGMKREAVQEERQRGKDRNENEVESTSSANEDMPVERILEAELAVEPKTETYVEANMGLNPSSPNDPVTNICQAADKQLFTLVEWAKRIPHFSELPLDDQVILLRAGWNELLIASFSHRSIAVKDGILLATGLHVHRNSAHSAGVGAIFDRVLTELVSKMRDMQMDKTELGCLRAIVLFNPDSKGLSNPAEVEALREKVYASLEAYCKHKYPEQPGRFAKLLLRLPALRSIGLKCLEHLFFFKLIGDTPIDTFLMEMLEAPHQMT

## OCCCCC(O)CO (stereo unspecified)
[1]
  outcome: inactive

## C=C(NC(=O)C(=C)NC(=O)c1csc(C2=NC3c4csc(n4)C4NC(=O)c5csc(n5)C(C(C)(O)C(C)O)NC(=O)C5CSC(=N5)/C(=C/C)NC(=O)C(C(C)O)NC(=O)c5csc(n5)C3(CC2)NC(=O)C(C)NC(=O)C(=C)NC(=O)C(C)NC(=O)C(C(C)CC)NC2C=Cc3c(C(C)O)cc(nc3C2O)C(=O)OC4C)n1)C(N)=O (stereo unspecified)
[1]
  outcome: inactive

## CCCOC(=O)c1ccc(O)cc1
[2]
  outcome: inactive

## Nc1ncn([C@H]2C[C@H](O)[C@@H](CO)O2)c(=O)n1
[1]
  outcome: inactive

## CC[n+]1ccccc1
[3]
  outcome: inactive
[4]
  outcome: inactive
[5]
  outcome: inactive

## CSCC[C@H](NC(=O)[C@H](Cc1ccc(OS(=O)(=O)O)cc1)NC(=O)[C@@H](N)CC(=O)O)C(=O)NCC(=O)N[C@@H](Cc1c[nH]c2ccccc12)C(=O)N[C@@H](CCSC)C(=O)N[C@@H](CC(=O)O)C(=O)N[C@@H](Cc1ccccc1)C(N)=O
[1]
  outcome: inactive

## CCCCCCC(C)O (stereo unspecified)
[1]
  outcome: inactive

## CC1=C(/C=C/C(C)=C\C=C\C(C)=C\C(=O)O)C(C)(C)CCC1
[1]
  outcome: inactive

## CC1(C)C(C=C(Cl)Cl)C1C(=O)OCc1cccc(Oc2ccccc2)c1 (stereo unspecified)
[6]
  outcome: inactive

## CCCCCCC(O)CO (stereo unspecified)
[1]
  outcome: inactive

## O=C(CBr)Nc1ccc(Cl)cc1C(=O)c1ccccc1F
[7]
  outcome: inactive
[8]
  outcome: inactive
[9]
  outcome: inactive
[10]
  outcome: inactive
[11]
  outcome: inactive
[12]
  outcome: inactive
[13]
  outcome: inactive
[14]
  outcome: inactive

## Cc1cc(-n2c(=O)[nH]c(=O)n(C)c2=O)ccc1Oc1ccc(S(=O)(=O)C(F)(F)F)cc1
[1]
  outcome: inactive

## CCC(C)c1cc(C(C)(C)C)c(O)c(C(C)(C)C)c1 (stereo unspecified)
[1]
  outcome: inactive

## CC(=O)OCCC(C)CC(C)(C)C (stereo unspecified)
[1]
  outcome: inactive

## CC(C)(C)CC(C)(C)c1ccc(O)c(Cc2ccc(Cl)cc2Cl)c1
[1]
  outcome: inactive

## CC(C)CC(=O)O
[1]
  outcome: inactive

## NC(CO)(CO)CO
[1]
  outcome: inactive

From PubChem BioAssay (EPA / NIEHS)
